Source: PubChem BioAssay (Tox21)
Where “and” joins values, the source holds several entries; their conditions need not be identical. Equal values may be shown once. Inconclusive results are not listed. Where a call stands in place of a potency, no number is given. A structure can be active in one record and inactive in another. Calls of active or inactive are those of the source. Unless noted, calls come from the whole dose curve.

Legend:
[1] = Nuclear factor erythroid 2-related factor 2/antioxidant responsive element (Nrf2/ARE) small molecule agonists: qHTS cell viability counter screen in human keratinocytes (AID 1919968; active = well fitted curve in the direction sought with a large enough effect in the repeat runs; an effect the other way counts as inactive or inconclusive; note: nearly all actives have a fitted effect of over 55% in size; note: potency is the fitted concentration of half-maximal effect)
How it was run: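 Viability counter-screen: KeratinoSens reporter cells, DMSO-delivered compounds, 23 h at 37 C, CellTiter-Fluor fluorescence.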

[2] = Nuclear factor erythroid 2-related factor 2/antioxidant responsive element (Nrf2/ARE) small molecule agonists: luciferase reporter gene qHTS assay in human keratinocytes (AID 1919969); note: nearly all actives have a fitted effect of over 35% in size; note: potency is the fitted concentration of half-maximal effect
[3] = target: Gonadotropin-releasing hormone receptor (Homo sapiens) (UniProt P30968); assay: Human gonadotropin-releasing hormone receptor (GnRHR) small molecule agonists, calcium flux assay in GnRHR-HEK293 cells (AID 1920063); note: nearly all actives have a fitted effect of over 35% in size
Chain of Gonadotropin-releasing hormone receptor (Homo sapiens) (P30968 whole entry, looked up): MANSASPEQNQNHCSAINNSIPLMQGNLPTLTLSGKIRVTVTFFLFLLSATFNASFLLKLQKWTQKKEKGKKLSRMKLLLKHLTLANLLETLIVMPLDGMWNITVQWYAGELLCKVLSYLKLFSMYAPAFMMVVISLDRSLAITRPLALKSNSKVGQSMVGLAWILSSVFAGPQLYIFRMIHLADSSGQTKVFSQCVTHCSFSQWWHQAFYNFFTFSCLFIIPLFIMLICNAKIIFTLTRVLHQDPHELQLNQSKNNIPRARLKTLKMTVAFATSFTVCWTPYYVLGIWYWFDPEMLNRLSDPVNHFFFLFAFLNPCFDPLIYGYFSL
How it was run: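 Tox21-format agonist screen using human GnRHR-expressing HEK293 cells and a fluorescent calcium dye; kinetic 3-min fluorescence reading after compound addition, 15-point concentration series run in triplicate.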

[4] = target: KiSS-1 receptor (Homo sapiens) (UniProt Q969F8); assay: Human kisspeptin (KISS1R) small molecule agonists, calcium flux assay in KISS1R-HEK293 cells (AID 1920064; active = well fitted curve in the direction sought with a large enough effect in the repeat runs; an effect the other way counts as inactive or inconclusive)
Chain of KiSS-1 receptor (Homo sapiens) (Q969F8 whole entry, looked up): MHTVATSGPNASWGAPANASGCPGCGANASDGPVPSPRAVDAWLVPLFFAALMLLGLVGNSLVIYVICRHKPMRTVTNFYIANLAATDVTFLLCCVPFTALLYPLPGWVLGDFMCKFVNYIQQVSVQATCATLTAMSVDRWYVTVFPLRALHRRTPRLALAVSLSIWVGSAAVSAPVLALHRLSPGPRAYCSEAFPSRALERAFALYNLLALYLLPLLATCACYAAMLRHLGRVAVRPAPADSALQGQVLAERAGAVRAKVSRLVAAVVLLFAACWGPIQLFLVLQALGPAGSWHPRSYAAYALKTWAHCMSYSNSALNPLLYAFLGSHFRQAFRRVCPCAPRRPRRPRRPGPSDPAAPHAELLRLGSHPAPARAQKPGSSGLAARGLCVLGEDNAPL
How it was run: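 Intracellular calcium mobilization in KISS1R-HEK293 cells was recorded by fluorescence (Ex/Em 480/540) for 3 min following compound addition to cells pre-loaded 1 h with calcium dye.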

[5] = G protein-coupled receptor (GPCR) small molecule agonists, calcium flux assay: HEK293 wild type cell line counter screen (AID 1920065)
How it was run: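 In this agonist-mode screen, ATP is the positive control and DMSO the vehicle. Cells grow 18 h before a 1 h dye incubation at 37 C; signal is taken at Ex/Em 480/540 over 3 min.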

[6] = p53 small molecule agonists, cell-based qHTS assay with human liver microsomes (AID 1963577)
How it was run: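 Compounds act here after metabolic activation: human liver microsomes and NADPH, both at 0.5 mg/mL final, were co-added to p53RE-bla cells. Incubation ran 16 h at 37 C, followed by LiveBLAzer detection.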

[7] = p53 small molecule agonists, cell-based qHTS assay with rat liver microsomes (AID 1963578); note: potency is the fitted concentration of half-maximal effect
How it was run: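 Read-out is beta-lactamase reporter fluorescence (LiveBLAzer, 2 h, room temperature, dark) in p53RE-bla cells treated 16 h at 37 C with compound, rat liver microsomes and NADPH, both 0.5 mg/mL final.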

[8] = p53 small molecule agonists, cell-based qHTS assay with human liver microsomes: qHTS cell viability counter screen (AID 1963579); note: nearly all actives have a fitted effect of over 45% in size; note: potency is the fitted concentration of half-maximal effect
How it was run: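 Cells carrying the p53 response-element beta-lactamase reporter are treated for 16 h at 37 C with test compounds in the presence of human liver microsomes and NADPH (both 0.5 mg/mL final); ATP-based CellTiter-Glo luminescence then reports viability.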

[9] = p53 small molecule agonists, cell-based qHTS assay with rat liver microsomes: qHTS cell viability counter screen (AID 1963580); note: nearly all actives have a fitted effect of over 45% in size
How it was run: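 HCT-116 p53RE-bla, 4,000 cells/well, 5 h pre-incubation; cpd + rat liver microsomes 0.5 mg/mL + NADPH 0.5 mg/mL (final); 16 h, 37 C; CellTiter-Glo, 30 min RT; luminescence.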

[10] = p53 small molecule agonists, cell-based qHTS assay (AID 1963582; active = well fitted activation curve with a large enough effect in the signal ratio in the repeat runs, not every such curve was filed as active; the % refers to the signal ratio)
How it was run: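 Agonist activity was scored from beta-lactamase FRET fluorescence in p53RE-bla cells treated 16 h at 37 C with compounds in DMSO, substrate incubation being 2 h at room temperature.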

[11] = target: 5-hydroxytryptamine receptor 2A (Homo sapiens) (UniProt P28223); assay: 5-hydroxytryptamine receptor 2A (HTR2A) small molecule antagonists, cell-based qHTS assay (AID 1963586); note: nearly all actives have a fitted effect of over 45% in size
Chain of 5-hydroxytryptamine receptor 2A (Homo sapiens) (P28223 whole entry, looked up): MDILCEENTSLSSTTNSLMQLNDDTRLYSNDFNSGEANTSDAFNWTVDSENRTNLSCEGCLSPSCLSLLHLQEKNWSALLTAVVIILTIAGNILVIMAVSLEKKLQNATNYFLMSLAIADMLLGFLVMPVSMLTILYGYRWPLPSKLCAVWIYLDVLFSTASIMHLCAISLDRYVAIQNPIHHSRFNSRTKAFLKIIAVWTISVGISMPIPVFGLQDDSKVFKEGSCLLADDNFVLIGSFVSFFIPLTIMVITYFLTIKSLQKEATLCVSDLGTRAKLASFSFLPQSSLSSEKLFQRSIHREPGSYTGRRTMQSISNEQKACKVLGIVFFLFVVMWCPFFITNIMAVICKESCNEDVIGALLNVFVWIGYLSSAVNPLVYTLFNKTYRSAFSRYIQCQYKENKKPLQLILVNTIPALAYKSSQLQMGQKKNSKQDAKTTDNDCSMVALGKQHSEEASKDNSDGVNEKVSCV
How it was run: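 Antagonist-mode intracellular calcium assay: DOI (4 nM) added after 5 min compound pre-incubation at room temperature to dye-loaded HTR2A-CHO cells. Fluorescence followed for 3 min, sampled every second.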

[12] = target: 5-hydroxytryptamine receptor 2A (Homo sapiens) (UniProt P28223); assay: 5-hydroxytryptamine receptor 2A (HTR2A) small molecule agonists, cell-based qHTS assay (AID 1963587); note: nearly all actives have a fitted effect of over 30% in size
How it was run: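 Kinetic calcium-flux fluorescence (2 min, 1 sec intervals) after compound addition in agonist mode. HTR2A-CHO cells were cultured 18 h, then dye-loaded 1 h at 37 C.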

[13] = target: Muscarinic acetylcholine receptor M1 (Homo sapiens) (UniProt P11229); assay: Cholinergic receptor muscarinic 1 (CHRM1) small molecule agonists, cell-based qHTS assay (AID 1963589); note: nearly all actives have a fitted effect of over 35% in size
Chain of Muscarinic acetylcholine receptor M1 (Homo sapiens) (P11229 whole entry, looked up): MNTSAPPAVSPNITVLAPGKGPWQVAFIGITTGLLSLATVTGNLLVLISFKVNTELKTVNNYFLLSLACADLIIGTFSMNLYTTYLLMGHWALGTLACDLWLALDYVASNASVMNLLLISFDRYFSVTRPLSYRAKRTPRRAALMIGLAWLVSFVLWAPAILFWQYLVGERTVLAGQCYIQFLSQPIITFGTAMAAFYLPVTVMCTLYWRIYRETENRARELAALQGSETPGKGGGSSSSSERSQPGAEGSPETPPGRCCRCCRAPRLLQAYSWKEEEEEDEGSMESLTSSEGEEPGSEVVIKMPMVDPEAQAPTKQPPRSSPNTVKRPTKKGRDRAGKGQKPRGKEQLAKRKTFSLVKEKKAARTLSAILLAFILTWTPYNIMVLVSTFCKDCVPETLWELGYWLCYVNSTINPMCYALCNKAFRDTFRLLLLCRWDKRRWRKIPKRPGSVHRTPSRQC
How it was run: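 Stable CHRM1-CHO cells (human receptor) were incubated 18 h, dye-loaded for 1 h at 37 C and exposed to test compounds for agonist activity, with calcium-dependent fluorescence followed kinetically.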

[14] = cAMP Responsive Elements (CRE) small molecule agonists, cell-based qHTS assay (AID 1963590)
How it was run: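 FRET-based beta-lactamase readout (LiveBLAzer B/G, 2 h RT) quantified CRE activation in HEK 293T CRE-bla cells after 3 h treatment with DMSO-dissolved compounds.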

[15] = cAMP Responsive Elements (CRE) small molecule antagonists, cell-based qHTS assay (AID 1963591; active = well fitted inhibition curve with a large enough effect in the signal ratio in the repeat runs, not every such curve was filed as active; the % refers to the signal ratio; note: potency is the fitted concentration of half-maximal effect)
How it was run: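 qHTS in CRE-bla HEK 293T cells: compound in DMSO, then 0.25 uM NKH477 (final), 3 h at 37 °C/5% CO2; beta-lactamase FRET read-out after 2 h substrate incubation.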

[16] = target: Beta-2 adrenergic receptor (Homo sapiens) (UniProt P07550); assay: Adrenergic beta2 receptor (ADRB2) small molecule antagonists, cell-based qHTS assay (AID 1963592); note: series mostly up to about 92 µM; nearly all actives have a fitted effect of over 50% in size
Chain of Beta-2 adrenergic receptor (Homo sapiens) (P07550 whole entry, looked up): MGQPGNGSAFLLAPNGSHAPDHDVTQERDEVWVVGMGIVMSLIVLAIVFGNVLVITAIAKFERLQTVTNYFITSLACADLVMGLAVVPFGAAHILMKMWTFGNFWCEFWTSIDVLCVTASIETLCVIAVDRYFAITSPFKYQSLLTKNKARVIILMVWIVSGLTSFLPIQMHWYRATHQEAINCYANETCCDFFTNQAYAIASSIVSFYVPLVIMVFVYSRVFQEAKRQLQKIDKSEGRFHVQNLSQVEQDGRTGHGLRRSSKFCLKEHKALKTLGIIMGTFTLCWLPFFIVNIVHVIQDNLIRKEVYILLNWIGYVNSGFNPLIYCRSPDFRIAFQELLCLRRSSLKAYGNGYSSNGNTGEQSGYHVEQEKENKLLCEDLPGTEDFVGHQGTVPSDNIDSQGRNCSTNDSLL
How it was run: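 Cells (CHO, stable ADRB2 overexpression) incubated 18-20hr at 37C; compounds added from DMSO; agonist mix (1nM isoproterenol, 100uM IBMX, 25uM Ro-20-1724) added; 0.5hr RT; d2-cAMP and anti-cAMP-cryptate added; 1hr RT; 665/615 nm read.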

[17] = target: D(2) dopamine receptor (Homo sapiens) (UniProt P14416); assay: Dopamine D2 receptor (DRD2) small molecule agonists, cell-based qHTS assay (AID 1963594); note: nearly all actives have a fitted effect of over 35% in size
Chain of D(2) dopamine receptor (Homo sapiens) (P14416 whole entry, looked up): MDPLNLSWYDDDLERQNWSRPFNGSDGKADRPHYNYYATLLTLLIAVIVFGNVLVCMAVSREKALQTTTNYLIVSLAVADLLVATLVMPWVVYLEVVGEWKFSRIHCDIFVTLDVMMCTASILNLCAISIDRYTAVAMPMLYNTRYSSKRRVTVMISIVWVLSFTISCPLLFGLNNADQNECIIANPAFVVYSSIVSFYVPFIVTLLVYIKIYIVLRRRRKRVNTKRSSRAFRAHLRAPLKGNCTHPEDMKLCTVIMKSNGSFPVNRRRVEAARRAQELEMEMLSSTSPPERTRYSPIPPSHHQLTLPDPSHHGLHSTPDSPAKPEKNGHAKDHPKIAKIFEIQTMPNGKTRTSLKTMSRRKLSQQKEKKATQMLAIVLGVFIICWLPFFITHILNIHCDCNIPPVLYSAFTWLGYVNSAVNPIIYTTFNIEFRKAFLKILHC
How it was run: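 cAMP accumulation in DRD2-HEK293 cells measured by HTRF after 1 h detection; compounds added 10 min before NKH477 (200nM […]) forskolin-analogue stimulation, 30 min at room temperature, with Ro20-1724 present at 0.1 mM final.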

[18] = target: D(2) dopamine receptor (Homo sapiens) (UniProt P14416); assay: Dopamine D2 receptor (DRD2) small molecule antagonists, cell-based qHTS assay (AID 1963595; active = well fitted inhibition curve with a large enough effect in the signal ratio in the repeat runs, with a control signal flat; the % refers to the signal ratio)
How it was run: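 In this cell-based antagonist screen, compounds act for 10 min at room temperature before a 30 min challenge with 12 nM quinpirole and 200 nM NKH477. cAMP is quantified by HTRF competition in DRD2-HEK293 cells containing 0.1 mM Ro20-1724.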

[19] = p53 small molecule agonists, cell-based qHTS assay: qHTS cell viability counter screen (AID 1963581); note: nearly all actives have a fitted effect of over 45% in size
How it was run: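 Compounds are pinned onto HCT-116 p53RE-bla cells and left 16 h at 37 C. Following the reporter FRET read, ATP is quantified by CellTiter-Glo luminescence after 30 min at room temperature.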

[20] = target: Muscarinic acetylcholine receptor M1 (Homo sapiens) (UniProt P11229); assay: Cholinergic receptor muscarinic 1 (CHRM1) small molecule antagonists, cell-based qHTS assay (AID 1963588); note: nearly all actives have a fitted effect of over 40% in size; note: potency is the fitted concentration of half-maximal effect
How it was run: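 CHRM1-CHO calcium-flux assay, antagonist mode. Cells were seeded 18 h, dye-loaded 1 h at 37 C and given compound for 5 min at RT, then acetylcholine was added at 50nM. FDSS fluorescence was read 3 min; 15 concentrations, three runs.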

Row | Structure (SMILES) | Potency [1] | Potency [2] | Potency [3] | Potency [4] | Potency [5] | Potency [6] | Potency [7] | Potency [8] | Potency [9] | Potency [10] | Potency [11] | Potency [12] | Potency [13] | Potency [14] | Potency [15] | Potency [16] | Potency [17] | Potency [18] | Potency [19] | Potency [20]
1 | CCCCOC(=O)c1ccccc1C(=O)OCCCC | inactive | inactive | inactive | inactive | inactive | inactive | inactive | inactive | inactive | inactive | inactive | inactive | inactive | inactive | inactive | inactive | inactive | inactive | – | –
2 | CC1CC(CC2CCC(N)C(C)C2)CCC1N (stereo not given) | 7.82 µM (active) | inactive | inactive | inactive | inactive | inactive | inactive | inactive | – | inactive | inactive | inactive | inactive | inactive | inactive | inactive | inactive | inactive | inactive | 6.04 µM (active)
3 | O=c1n(Cl)c(=O)n(Cl)c(=O)n1Cl | inactive | inactive | inactive | inactive | inactive | inactive | inactive | inactive | – | inactive | inactive | inactive | inactive | inactive | inactive | inactive | inactive | inactive | inactive | inactive
4 | CNC(=O)N(C)c1nnc(C(C)(C)C)s1 | inactive | inactive | inactive | inactive | inactive | inactive | inactive | inactive | – | inactive | inactive | inactive | inactive | inactive | inactive | inactive | inactive | inactive | inactive | inactive
5 | CC(C)OC(=O)Cc1ccccc1 | inactive | inactive | inactive | inactive | inactive | inactive | inactive | inactive | – | inactive | inactive | inactive | inactive | inactive | inactive | inactive | inactive | – | inactive | inactive
6 | CN1C(=O)NC(=O)C(C)(C2=CCCCC2)C1=O (stereo not given) | inactive | inactive | inactive | inactive | inactive | inactive | inactive | inactive | – | inactive | inactive | inactive | inactive | inactive | inactive | inactive | – | – | inactive | inactive
7 | CNC(=O)Oc1cccc2ccccc12 | inactive | inactive | inactive | inactive | inactive | inactive | 32.4 µM (active) | inactive | – | inactive | inactive | inactive | inactive | inactive | inactive | inactive | inactive | inactive | inactive | inactive
8 | Clc1ccc(COC(Cn2ccnc2)c2ccc(Cl)cc2Cl)cc1 (stereo not given) | 45.3 µM (active) and 27.2 µM (active) and 13.3 µM (active) | 22.7 µM (active) and 13.3 µM (active) | inactive | inactive | inactive | inactive | inactive | 38 µM (active) and inactive | inactive | – | – | – | – | inactive | 50.8 µM (active) | inactive | inactive | – | – | –
9 | O=C(CBr)c1ccc(O)cc1 | inactive | 68.6 µM (active) | inactive | inactive | inactive | inactive | inactive | inactive | inactive | inactive | inactive | inactive | inactive | inactive | inactive | inactive | inactive | inactive | – | inactive
10 | Cn1c(-c2ccccc2)cc(-c2ccccc2)[n+]1C | inactive | inactive | inactive | inactive | inactive | inactive | inactive | inactive | inactive | – | inactive | inactive | inactive | – | inactive | inactive | inactive | inactive | – | 6.66 µM (active) and inactive
11 | CC(C)Nc1nc(Cl)nc(NC(C)C)n1 | inactive | inactive | inactive | inactive | inactive | inactive | inactive | inactive | inactive | inactive | inactive | inactive | inactive | inactive | inactive | inactive | inactive | inactive | – | inactive
12 | CCC(C)c1ccc(O)cc1 (stereo not given) | inactive | inactive | inactive | inactive | inactive | inactive | inactive | inactive | inactive | inactive | inactive | inactive | inactive | – | – | – | inactive | inactive | – | inactive
13 | Nn1cnnc1 | inactive | inactive | inactive | inactive | inactive | inactive | inactive | inactive | – | inactive | inactive | inactive | inactive | inactive | inactive | inactive | inactive | inactive | inactive | inactive
14 | Nc1ccccc1Cl | inactive | inactive | inactive | inactive | inactive | inactive | inactive | inactive | inactive | inactive | – | inactive | inactive | inactive | inactive | inactive | inactive | inactive | – | inactive
